Bioassay records (PubChem)
An excerpt weighted towards active compounds, which were near 2.9% of everything screened.
HePTP inhibitor = human HePTP phosphatase inhibition; inhibition, % at 20 µM; P35236; AID 521; 110,000 compounds, 0.64% hits; recombinant HePTP phosphatase activity, OD absorbance; in the data active means inhibition above about 50%;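 further: plate controls were vehicle for no effect and reference inhibitor for full effect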
Target sequence (P35236 whole entry, looked up): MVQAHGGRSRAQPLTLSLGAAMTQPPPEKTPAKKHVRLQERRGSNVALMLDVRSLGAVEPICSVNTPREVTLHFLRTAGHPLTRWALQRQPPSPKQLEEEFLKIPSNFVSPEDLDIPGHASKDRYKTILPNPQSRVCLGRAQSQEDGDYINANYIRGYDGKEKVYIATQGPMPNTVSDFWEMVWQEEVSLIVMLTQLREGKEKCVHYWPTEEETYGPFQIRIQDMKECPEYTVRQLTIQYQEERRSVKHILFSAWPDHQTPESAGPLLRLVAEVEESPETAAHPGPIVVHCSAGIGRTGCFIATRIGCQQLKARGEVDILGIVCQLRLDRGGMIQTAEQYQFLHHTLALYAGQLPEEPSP
ERb coact inh = ER-beta (human) coactivator binding inhibition. inhibition, % at 25.6 µM. AID 633. 86,000 compounds, 1.3% hits. Q92731. TR-FRET ER-beta LBD / SRC1-Cy5 peptide binding; receptor agonist-loaded with 1 µM estradiol;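 active means compounds whose percent inhibition of the receptor-coactivator binding signal exceeds about 50% in the single-dose screen, limit read from the data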;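 further: 0% = receptor plus peptide wells without compound and 100% = peptide-only wells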
ERa coact pot = enhances coactivator binding to human estrogen receptor alpha; TR-FRET ERalpha-LBD/SRC-Cy5 coactivator binding, 2 h; 100 = basal binding, no effect; coactivator binding (% of control), % at 25.6 µM; P03372; 86,000 compounds, 1.3% hits; in the data active means activity above about 200%;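 further: binding measured in presence of low estradiol as agonist stimulus; 0% = peptide alone without receptor and 100% = receptor with peptide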
Calb biofilm kill = kills Candida albicans biofilms; AID 834; C. albicans biofilm + clotrimazole, Alamar Blue; 85,000 compounds, 0.14% hits; inhibition, % at 6 µM;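 active means inhibition above 20%; inactive means inhibition below 20%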;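 further: preformed 24 hr biofilms exposed to compound for 48 hr; 0% = biofilm without compound and 100% = blank killed by clotrimazole plus chlorhexidine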
ERa SRC1 inh = ER-alpha (human) coactivator binding inhibition; P03372; TR-FRET ER-alpha LBD / SRC-1 peptide, estradiol-bound; inhibition, % at 25.6 µM; 86,000 compounds, 1.7% hits; AID 629; in the data active means inhibition above about 50%;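 further: 0% = receptor plus peptide control and 100% = peptide only without receptor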
Smad3 FoxH1 inh = inhibitors of human Smad3 transcription factor binding; TR-FRET Smad3/Dy647-FoxH1 peptide binding, europium anti-His; inhibition, % at 25 µM; 88,000 compounds, 0.29% hits;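 active means compounds that reduce the energy-transfer binding signal between the protein and its labelled peptide by more than half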;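 further: 0% = Smad3 plus labelled peptide maximal FRET and 100% = peptide-only background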
Numbers without * were called inactive; . = no result given; ! = not confirmed by another sample; [ ] = remark or other dose.

SMILES	HePTP inhibitor	ERb coact inh	ERa coact pot	Calb biofilm kill	ERa SRC1 inh	Smad3 FoxH1 inh
COc1cc(/C=C/c2ccc([N+](=O)[O-])cc2[N+](=O)[O-])ccc1O	2	.	.	.	.	.
COc1ccc(CC(=O)Nc2cc([N+](=O)[O-])ccc2C)cc1OC	-5	.	.	.	.	.
Cc1nn(C)c(C)c1CN(C)C(=O)c1cnn2c1NC(c1ccccc1)CC2C(F)(F)F (stereo not drawn)	7	56*	100	9	4	11
Cc1cc(N2C(=O)NC(=O)/C(=C\c3ccco3)C2=O)ccc1Br	80*	.	.	.	.	.
CCc1ccc(NC(=O)c2noc3c2CCC3)cc1	.	77*	43	3	81*	-5
NC(=O)c1c(NC(=O)c2cc3ccccc3o2)sc2c1CCC2	2	53*	197	0	62*	-16
Cc1cc(C)nc(N2C(=O)c3ccc(C(=O)O)cc3C2=O)n1	-9	.	.	.	.	.
CC(=O)c1ccc(NC(=S)NC(NC(=O)c2ccccc2)C(Cl)(Cl)Cl)cc1 (stereo not drawn)	-2	.	.	.	.	.
COc1ccccc1OC(C)C(=O)Nc1nc(-c2ccc(S(=O)(=O)N3CCOCC3)cc2)cs1 (stereo not drawn)	.	8	263*[fluorescence artefact?]	3	1	-2
CC(=O)c1ccc(NC(=O)c2ccc3nc(-c4ccco4)c(-c4ccco4)nc3c2)cc1	.	95*[fluorescence artefact?]	29	4	92*[fluorescence artefact?]	-4
C[N+](C)(C)c1nc(N)nc2c1ncn2[C@H]1O[C@@H](CO)[C@H](O)[C@H]1O	.	.	.	.	.	-2
O=C(O)c1ccc(-n2c(O)c(/C=C3\C=Nc4ccccc43)sc2=S)cc1	57*	.	.	.	.	.
O=C(CSc1nnnn1-c1ccccc1)Nc1ccccc1	-17	.	.	.	.	.
COCCCNC(=O)/C(=C/c1ccc(-c2ccc(Br)cc2)o1)NC(=O)c1ccccc1	3	.	.	.	.	.
Cc1cc(Cl)c(S(=O)(=O)Nc2ccc3c(c2)OCO3)cc1OCC(N)=O	3	51*	86	6	50*	11
O=C(c1cc2ccccc2oc1=O)N(Cc1ccco1)Cc1cccs1	3	-6	537*	3	-9	-6
Cc1cc(C)c2nc(SCC(=O)Nc3ccccc3N3CCOCC3)c(C#N)cc2c1	.	33	353*[fluorescence artefact?]	6	21	7
CCOc1nc(-c2ccc(OC)cc2)ccc1-c1noc(-c2ccncc2)n1	6	38	138	-2	76*	9
COCCN1C(=O)C(=O)/C(=C(/O)c2ccccc2)C1c1ccccc1[N+](=O)[O-] (stereo not drawn)	-12	.	.	.	.	.
Cc1cc(NC(=O)c2cccc3ccccc23)ccc1NC(=O)c1ccccc1	11	.	.	.	.	.
O=C1NC(=Nc2cccnc2)S/C1=C\c1cccc(F)c1	66*	.	.	.	.	.
O=C(N=Nc1c(O)n(CN2CCCCC2)c2ccc(Br)cc12)c1ccncc1	2	.	.	.	.	.
COc1cc(C(=O)Nc2nc3ccc4ccccc4c3s2)cc(OC)c1OC	-3	.	.	.	.	.
CCC(C)(C)n1nnnc1C(c1cc2cc(OC)ccc2[nH]c1=O)N1CCc2ccccc21 (stereo not drawn)	-1	3	94	6	-1	5
CC(C)(C)c1ccc(OC(=O)Nc2ccc(O)c(C(=O)O)c2)cc1	.	.	.	.	.	65*
SMILES	HePTP inhibitor	ERb coact inh	ERa coact pot	Calb biofilm kill	ERa SRC1 inh	Smad3 FoxH1 inh
COc1c(Cl)ccc(Cl)c1C(=O)Nc1ccc(C)cc1	104*	.	.	.	.	.
Cc1ccc(C)n1-c1ccc(Br)cc1C(=O)O	30	.	.	.	.	.
CCS(=O)(=O)NCc1csc(-c2ccccc2)n1	0	31	91	25*	-2	-5
CCn1nnc(NC(=O)CSc2ccc(Cl)cc2)n1	-1	82*	29	8	90*	0
COc1cc(/C=C2/SC(=Nc3ccccc3)NC2=O)ccc1OCc1ccccc1[N+](=O)[O-]	5	.	.	.	.	.
O=C(Nc1ccc(-c2nc3ncccc3o2)cc1)c1cccc(OCc2ccccc2)c1	5	.	.	.	.	.
CN(CCNC(=O)c1cc2c(=O)n(C)c3ccccc3c2n1C)Cc1ccccc1	5	-1	96	-2	16	7
O=C(Nc1cc2nn(-c3ccccc3)nc2cc1Cl)c1ccco1	-10	30	100	-4	62*[fluorescence artefact?]	-6
O=C(Nc1ccc(-c2nc3cc(Cl)ccc3o2)cc1)c1ccc(Br)o1	22	.	.	.	.	.
CCCn1c(SCC(=O)NC(=O)NCc2ccco2)n[nH]c1=O	14	63*[fluorescence artefact?]	62	6	74*[fluorescence artefact?]	-1
CCc1nc(SCC(=O)Nc2cc(C)on2)c2c(C)c(C)sc2n1	8	27	234*[fluorescence artefact?]	5	9	-17
O=C(Oc1cccc(-n2cnnn2)c1)C1CCCCC1	7	-7	117	11	-6	-3
CCOc1ccccc1-c1nc(-c2ccc(NC(=O)Cc3ccc(OC)cc3)cc2)no1	22	50*[fluorescence artefact?]	287*[fluorescence artefact?]	6	43	2
